Test in all cases: NCI-60 one-dose screen, 48 h (100 = growth as untreated, 0 = no growth, -100 = all killed)
Common to all, as to details: 10 µM unless noted

Experiment [1] relates to SK-MEL-2 melanoma.
Experiment [2] relates to EKVX NSCLC.
Experiment [3] deals with SN12C renal.
Experiment [4] concerns UO-31 renal.
Experiment [5] has as its system TK-10 renal.
The subject of experiment [6] is ACHN renal.
Experiment [7] has as its system CAKI-1 renal.
Experiment [8] relates to A498 renal.
For experiment [9], the system named is CCRF-CEM leukemia.
Experiment [10] relates to MOLT-4 leukemia.

Compounds without any hit were thinned out: in the full panel of roughly 83,000, 20% have a hit.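 Percent growth is the endpoint: 0 to 100 indicates growth inhibition (40 means 60% inhibition), 0 means no net growth, and negative values indicate cell death.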 A number with no mark means an inactive call. Calls of active or inactive are those of the source. The calls were made as follows: active = growth percent below 10; inactive = the rest.

Regarding `O=C(O)c1nc(-c2ccccc2)oc1N1CCOCC1`, the growth in experiment [1] is 97%; in experiment [2], 104%; in [3] it was 99%; in experiment [4], 81.6%; in [5] it was 91.9%; in experiment [6] it was 101%. Besides, the growth in experiment [7] is 92.2%; in experiment [8], 114%; in [9] it was 107%; in [10] it was 105%.
In the case of `CCOC(=O)/C(C#N)=C1/C(=O)Nc2ccccc21`, the growth in experiment [1] is 122%; in [2] it was 117%; in experiment [3], 96.3%; in experiment [4] it was 71.1%; in experiment [5], 130%; in [6] it was 102%. Besides, the growth in [7] was 99.4%; in [8], 132%; in experiment [9], 67.1%; in experiment [10], 138%.
As for `Cc1nn(-c2ccc(Cl)cc2)c2ncnc(N/N=C/c3cccc([N+](=O)[O-])c3)c12`, the growth is 99% in [1]; 84% in experiment [2]; 101% in [3]; 72.3% in experiment [4]; 93.3% in experiment [5]; 108% in experiment [6]. The growth in experiment [7] is 76.4%; in [8], 85.5%; in [9], 20.5%; in experiment [10], 15.4%.
Turning to `CC(C)C1=CC2=C(C=O)C[C@@H]3[C@](C)(CCC[C@@]3(C)C(=O)OCC#CCN3CCCC3)[C@H]2CC1`, the growth was 94% in [1]; 98.2% in experiment [2]; 83.7% in [3]; 61.6% in [4]; 93.6% in experiment [5]; 97.3% in [6]. The growth in experiment [7] was 105%; in experiment [8], 88.6%; in [9], 63.9%; in experiment [10] it was 66.9%.
On to `O=c1ccn(-c2ncnc3nc[nH]c23)cc1`, for which the growth was 90.9% in experiment [1]; 91.4% in [2]; 90.3% in [3]; 67% in experiment [4]; 86.4% in [5]; 99.3% in experiment [6]. In addition, the growth in [7] was 74.6%; in experiment [8] it was 87.6%; in experiment [9] it was 89.7%; in [10], 96%.
Turning to `Cc1ccc(S(=O)(=O)NC(=O)n2cc(-c3ccncc3)c(-c3ccc(Cl)c(O)c3)n2)cc1`, the growth was 90.9% in experiment [1]; 110% in experiment [2]; 99.9% in experiment [3]; 107% in [4]; 95.5% in experiment [5]; 94.5% in [6]. The growth in experiment [7] is 95.5%; in [8], 105%; in experiment [9], 93.9%; in experiment [10], 85.2%.
As to `CCCCNC(=O)Oc1ccc(/C(=C(\C)c2ccccc2)c2ccc(OCCN(CC)CC)cc2)cc1`, the growth was 92.1% in [1]; 80.8% in [2]; 83.3% in experiment [3]; 44.1% in experiment [4]; 88.1% in experiment [5]; 88% in experiment [6]. Further, the growth in [7] is 82.5%; in experiment [8], 65.3%; in experiment [9] it was 60.1%; in experiment [10] it was 42%.
As to `CCCCCCCC[C@@H](O)CC(=O)N[C@@H](CC(N)=O)C(=O)N[C@@H](CCC(N)=O)C(=O)N[C@@H](CC(=O)c1cc(C)cc(O)c1C(=O)c1c(O)cccc1O)CC(C)C`, the growth in experiment [1] was 51.9%; in experiment [2] it was 61.1%; in [3], 25.4%; in [4], 63.2%; in [5], -6.12% (active); in [6] it was 31.9%. Besides, the growth in experiment [7] is 40.6%; in experiment [8] it was -3.25% (active); in experiment [9], 11.6%; in experiment [10], 14%.
For `CN(C)CCOC(=O)Nc1ccccc1Cl`, the growth in experiment [1] was 118%; in [2], 115%; in experiment [3] it was 104%; in experiment [4], 86.6%; in [5] it was 106%; in experiment [6], 108%. The growth in experiment [7] is 97.7%; in experiment [8] it was 112%; in experiment [9] it was 93.4%; in experiment [10], 99.2%.
As to `CCN(CC)CCC(CNc1ccnc2cc(Cl)ccc12)c1ccc(Cl)cc1` (stereo not given), the growth is -75.7% (active) in experiment [1]; 67.4% in experiment [2]; 42.2% in experiment [3]; -84.7% (active) in [4]; -8.87% (active) in [5]; -74.5% (active) in [6]. Moreover, the growth in experiment [7] was -40.3% (active); in experiment [8], 0.939% (active); in [9], 3.11% (active); in experiment [10] it was 7.05% (active).
`Clc1ccc2c(NC3CCC(NC4CCCCC4)CC3)ccnc2c1` (stereo not given): the growth in [1] is 55.2%; in experiment [2] it was 68.1%; in [3] it was 74.1%; in experiment [4] it was 56.2%; in [5] it was 48.8%; in experiment [6] it was 58.2%. The growth in [7] was 47.9%; in experiment [8] it was 62.5%; in [9], 70.2%; in [10], 56.9%.
Take `CCOC(=O)c1cc(C(=O)c2cc(OC)c(OC)c(OC)c2)n2c1ccc1ccccc12`: the growth is 50.2% in experiment [1]; 52.2% in experiment [2]; 25.3% in experiment [3]; 32.2% in experiment [4]; 80.6% in experiment [5]; 33.5% in [6]. The growth in [7] was 27.3%; in experiment [8], -10.9% (active); in experiment [9], 8.36% (active); in experiment [10], 33.4%.
Regarding `CN1CCN(CCCOc2ccc3nc(Nc4ccc(Cl)c(C(F)(F)F)c4)ccc3c2)CC1`, the growth was 89.9% in [1]; 71.8% in experiment [2]; 63.9% in experiment [3]; 69.6% in experiment [4]; 75.9% in [5]; 55.9% in experiment [6]. In addition, the growth was 83.8% in [7], 101% in [8], 17.6% in experiment [9] and 19.1% in experiment [10].
`CC(C)(C)n1cc(-c2ccnc(NCCCNS(=O)(=O)c3cccc(F)c3)c2)c(-c2cccc(O)c2)n1`: the growth in experiment [1] was 61%; in experiment [2], 51.5%; in [3], 59.7%; in experiment [4], 57.8%; in experiment [5], 97.9%; in experiment [6] it was 51.7%. Besides, the growth in experiment [7] is 56.2%; in experiment [8], 51.9%; in experiment [9] it was 39.6%; in [10], 33.4%.

The record behind these values is PubChem BioAssay (NCI).
